# PP1 inh = PP1-alpha phosphatase inhibitors, primary screen, counter-screen for PP5 inhibitor project, biochemical, fluorescence, OMFP substrate, single point. Serine/threonine-protein phosphatase PP1-alpha catalytic subunit (Homo sapiens), P62136. purified PP1alpha. inhibition, % at 6.7 µM. 320,000 compounds, 0.9% hits. AID 2235, 2010;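 active = inhibition above the mean inhibition of all tested compounds plus 3 SD, computed separately for each screening campaign, cut at about 15% in these data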
# Exocytosis inh = LAMP-1 surface exposure blockers, TALL-104 cells – cell-based, flow cytometry, MLPCN library, primary screen; TALL-104 LAMP-1 surface exposure; cells stimulated with thapsigargin and PMA; inhibition, % at 10 µM; 360,000 compounds, 0.66% hits; AID 651702, 2012;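 active = inhibition above about 55%, limit read from the data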
# IDE cell activ = human IDE activators in live cells, primary screen, fluorescence polarization, HEK cells, FAbeta-B substrate; Insulin-degrading enzyme (Homo sapiens), P14735; FAbeta-B cleavage; 0% vehicle, 100% cell-free pure enzyme wells; activation, % at 5.96 µM; AID 493087, 2011; 340,000 compounds, 0.073% hits;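 active = activation above the mean of all tested compounds plus 3 SD, set per screening campaign, cut at about 17% in these data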
# IDE inh = human IDE inhibitors in live cells, primary screen, fluorescence polarization, HEK cells, FAbetaB substrate. Insulin-degrading enzyme (Homo sapiens), P14735. FAbetaB cleavage. 320,000 compounds, 0.41% hits. inhibition, % at 5.59 µM;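 active = percent inhibition above the average of all tested compounds plus 3 SD, set per screening campaign, cut at about 16% in these data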;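 also: IDE supplied by intact live HEK cells; FP after avidin binding of uncleaved biotin substrate so inhibition keeps polarization high; 0% = DMSO wells and 100% = 60 µM reference IDE inhibitor Ii1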
# SKKanGAS inh = S. pyogenes SKKanGAS growth inhibitors in kanamycin, primary screen, streptokinase expression inhibitor project, SKKanGAS strain, BacTiter-Glo luminescence. inhibition, % at 7.5 µM. AID 1662, 2009. 6 h. 300,000 compounds, 1.3% hits;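 active = mean replicate score, as percent of positive control median, at least 50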;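 also: strain carries kanamycin resistance gene driven by streptokinase promoter and grows in 40 µg/ml kanamycin; loss of luminescence reflects streptokinase promoter inhibition or plain growth inhibition; 0% = median of DMSO wells and 100% = positive control at its reference dose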
# PP5 primary = PP5 phosphatase inhibitors, primary screen, biochemical, fluorescence; 320,000 compounds, 0.18% hits; inhibition, % at 6.7 µM; Serine/threonine-protein phosphatase 5 (Homo sapiens), P53041; purified PP5c, OMFP substrate fluorescence;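 active = inhibition above the campaign's mean inhibition across all tested compounds plus 3 SD, cut at about 9.5% in these data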;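 also: 0% = DMSO only and 100% = 100 µM cantharidin control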
# Target sequence (P53041 whole entry, looked up): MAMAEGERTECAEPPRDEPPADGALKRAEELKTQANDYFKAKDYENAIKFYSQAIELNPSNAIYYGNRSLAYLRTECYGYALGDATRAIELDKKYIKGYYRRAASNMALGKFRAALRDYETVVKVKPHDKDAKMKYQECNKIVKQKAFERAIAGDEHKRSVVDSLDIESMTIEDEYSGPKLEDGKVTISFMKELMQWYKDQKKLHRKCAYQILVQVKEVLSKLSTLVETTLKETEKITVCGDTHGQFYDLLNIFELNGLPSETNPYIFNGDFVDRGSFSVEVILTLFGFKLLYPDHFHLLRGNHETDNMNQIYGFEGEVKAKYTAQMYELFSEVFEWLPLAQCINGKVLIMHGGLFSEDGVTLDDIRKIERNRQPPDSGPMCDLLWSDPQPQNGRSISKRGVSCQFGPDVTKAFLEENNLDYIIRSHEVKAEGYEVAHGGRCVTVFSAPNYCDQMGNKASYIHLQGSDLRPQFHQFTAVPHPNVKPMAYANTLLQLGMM
# IDE inh confirm = human IDE inhibitors in live cells, confirmation, fluorescence polarization, HEK cells, FAbetaB substrate; FAbetaB cleavage; AID 435028, 2010; shares compounds with IDE inh; 1,200 compounds, 51% hits; inhibition, % at 5.59 µM;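 active = mean inhibition across triplicate wells above the cutoff set by the earlier primary insulin-degrading enzyme screen, cut at about 16% in these data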;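 also: 0% = DMSO wells and 100% = 60 µM reference IDE inhibitor Ii1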
# HEK293 tox = cytotoxicity in HEK cells, cytotoxicity control for IDE inhibitor project, cell-based, luminescence; HEK293 cytotoxicity, ATP luminescence; 1,200 compounds, 28% hits; inhibition, % at 5.59 µM; AID 449730, 2010; shares compounds with IDE inh; in the data active = inhibition above about 22%;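 also: 0% = vehicle wells and 100% = reference cytotoxic drug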
# * = called active by the depositor; . = no result given. A selection: hits, their analogues and other compounds. The true share with any hit is near 2.8%.
SMILES,PP1 inh,Exocytosis inh,IDE cell activ,IDE inh,SKKanGAS inh,PP5 primary,IDE inh confirm,HEK293 tox
Clc1ccc2[nH]c3c(NCCCN4CCOCC4)ncnc3c2c1,-2.2,-1.7,-8.8,41.8*,2.0,4.4,16.8*,20.9
COc1ccc(Br)cc1/C=N/NC(=O)CNC(=O)C1COc2ccccc2O1 (stereo not given),3.0,2.0,-22.0,30.0*,-0.2,3.7,22.7*,1.6
COCCN(CC(=O)Nc1ccccc1C(F)(F)F)C(=O)c1ccc(-n2cccn2)cc1,-2.7,0.8,0.4,7.1,.,-0.3,.,.
Cc1c(N2C(=O)/C(=C\c3ccc(N(C)C)cc3)N(C)C2=S)c(=O)n(-c2ccccc2)n1C,15.7*,-1.6,-35.5,53.3*,.,7.6,40.2*,13.4
N=c1ccn(CC(=O)c2ccc(-c3ccccc3)cc2)cc1,9.8,-0.5,-26.9,43.1*,-0.3,-0.1,11.0,88.4*
CCc1cccc(NC(=O)CCCCCC2NC(=O)NC2C)c1 (stereo not given),-3.4,0.3,-17.0,22.1*,-1.7,2.3,14.1,11.5
Cc1c(OC(C)C(=O)NCc2ccncc2)ccc2c3c(c(=O)oc12)CCCC3 (stereo not given),-0.5,-2.3,-37.8,19.2*,-2.5,-2.0,17.0*,18.1
C[C@H](NC(=O)Nc1cccc(Br)c1)C(=O)O,-0.2,-5.4,8.1,1.5,-6.1,0.4,.,.
S=C(Nc1ccccc1)Nc1nc2ccccc2n1CCOc1ccc(Br)cc1,11.7,-6.6,-10.7,25.6*,5.6,2.3,8.6,9.9
Cc1ccc(CNC(=O)COC(=O)c2cccc(S(=O)(=O)N3CCCCC3)c2)cc1,-1.8,-3.7,-4.9,0.9,.,3.3,.,.
Cc1cc2nc(-c3nnnn3Cc3ccccc3)c(=O)[nH]c2cc1C,.,11.5,.,.,.,.,.,.
OCC[C@@H]1C[C@H](O)[C@@H](O)[C@@]2(OCCc3cc(Cl)ccc32)O1,.,2.2,.,.,.,.,.,.
O=C(O)c1ccc2c(=O)n3c(nc2c1)/C(=C/c1cccc(Cl)c1Cl)CCCC3,2.9,-5.4,1.1,17.9*,26.9,-3.6,3.3,0.8
COC1=CC(C)C2CC3OC(O)CC4C(C)=C(OC)C(=O)C(C2(C)C1=O)C34C (stereo not given),.,-0.8,.,.,.,.,.,.
CN(C(=O)CC1C(=O)NCCN1Cc1cccc(F)c1F)C1CC(C)(C)NC(C)(C)C1 (stereo not given),-0.5,0.2,3.1,-2.2,-3.4,1.0,.,.
COc1cccc(/C=N/Nc2ncnc3c2[nH]c2ccc(C)cc23)c1OC,7.5,-1.7,-45.3,62.7*,1.5,1.5,59.4*,13.6
C=CCN1C(=O)c2cccc3c(N4CCCCC4)ccc(c23)C1=O,-4.4,-2.2,-74.5,21.7*,8.4,1.6,84.9*,24.3*
CCOc1cccc(C(=O)Nc2nc(-c3ccc(S(=O)(=O)N4CCOCC4)cc3)cs2)c1,-1.5,-1.2,-16.3,23.0*,3.1,2.6,9.3,37.8*
O=C(O)c1cccc(NC(=S)NC(NC(=O)c2cccc([N+](=O)[O-])c2)C(Cl)(Cl)Cl)c1 (stereo not given),6.0,-2.6,1.8,7.9,7.2,1.8,.,.
CN(C)c1ccc(/C=C/C(=O)c2cccnc2)cc1,-0.3,11.0,-108.5,30.1*,-6.7,1.4,43.2*,11.2
CN(C)c1ccc(/C=C(\C#N)C(=O)c2ccccc2)cc1,-2.0,-5.1,-97.6,28.4*,-3.3,1.1,96.5*,17.9
CC(=O)Nc1cccc(-c2nc3ccccc3[nH]2)c1,1.2,-3.6,1.7,6.3,1.1,-0.1,.,.
Cc1cc(=O)[nH]c(/N=C(\N)Nc2ccc(Oc3ccccc3)cc2)n1,7.9,-3.1,1.3,2.7,-3.6,0.8,.,.
Cn1nnnc1Sc1ncnc2scc(-c3ccc([N+](=O)[O-])cc3)c12,2.9,-5.6,-0.1,0.1,.,0.9,.,.
CC1CC(C)(C)NC(=S)N1CCC(=O)NCCc1ccc(Cl)cc1 (stereo not given),7.8,-2.3,2.7,2.4,1.3,-1.4,.,.
SMILES,PP1 inh,Exocytosis inh,IDE cell activ,IDE inh,SKKanGAS inh,PP5 primary,IDE inh confirm,HEK293 tox
O=C(O)c1ccc(N=N/C(=N\Nc2ccc(C(=O)O)cc2)c2ccccc2)cc1,3.0,-2.4,1.3,-1.4,22.3,-0.1,.,.
CCCCC(O)(CCCC)C(=O)NN(C(=O)c1cccnc1Cl)c1ccccc1,-5.2,9.9,-2.7,9.2,4.7,1.2,.,.
Cc1cc([N+](=O)[O-])nn1Cc1ccc(C(=O)N/N=C/c2ccc(F)cc2)cc1,1.5,3.2,-1.0,3.5,-6.8,1.0,.,.
Cc1n[nH]c(C)c1N1C(=O)c2cccc3c(N4CCCCCC4)ccc(c23)C1=O,-7.7,0.8,-67.2,121.7*,8.6,-6.3,25.9*,10.3
COc1ccc(NC(=O)Cn2ncn3nc(-c4ccc(OC)cc4)cc3c2=O)cc1,-1.8,-2.4,2.6,1.1,-6.1,0.5,.,.
COCOCCn1cc(CN2CCS(=O)(=O)N(Cc3ccc(-c4ccc(OC)c(OC)c4)cc3)C(C)C2=O)nn1 (stereo not given),.,-3.8,.,.,.,.,.,.
COc1ccc(Cl)cc1C(=O)NCC(=O)OCc1ccccc1,1.1,2.9,-11.8,20.1*,-18.6,-1.6,9.5,9.5
C=CCNc1ncnc2c1[nH]c1ccc(C)cc12,-0.7,-1.4,-17.7,30.1*,2.7,3.0,14.9,35.1*
CC1=C(C(=O)N(C)C)CC(CC(=O)NC(c2ccccc2)c2ccccc2)C(=O)N1CCC1=CCCCC1 (stereo not given),.,1.8,.,.,.,.,.,.
Cc1cc(=O)[nH]c(/N=C(\N)Nc2cccc3ccccc23)n1,-1.7,-3.4,-34.6,16.4*,3.9,2.4,7.1,13.3
CC1=C/C(=C\C=C(C#N)C#N)N(C)c2ccccc21,5.5,-4.2,-86.6,80.6*,-1.8,3.9,125.1*,22.8*
O=C(COC(=O)[C@@H]1CC(O)CN1S(=O)(=O)c1ccc2c(c1)OCCO2)NCc1ccc(F)cc1 (stereo not given in full),-5.2,-10.1,-0.7,9.4,-11.3,-2.3,.,.
Fc1ccc2nncc(SCc3ccccc3Cl)c2c1,.,-2.3,-7.6,.,.,.,.,.
O=C(Nc1ccc2oc(-c3ccccc3)nc2c1)c1ccc2c(c1)OCCO2,-1.4,0.0,-12.2,18.9*,16.5,1.9,4.0,23.4*
Cc1ccsc1C(=O)OCC(=O)N(Cc1ccccc1)C(C)C,.,-0.2,2.4,16.3*,.,.,2.7,12.4
COCCNc1nc(Nc2ccc(C(=O)OC)cc2)c2sccc2n1,.,-2.9,.,.,.,.,.,.
